The list is not random: actives were taken first. Their share in the collection is about 4%.
CF NFkB block: cystic fibrosis NF-kB activation inhibition | KKLEB NF-kB-GFP reporter, PAF-induced, GFP fluorescence overnight | hit rate 0.86% among 360,000 | inhibition, % at 5 µM;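 active = at least 50% inhibition at 5 µM, scaled per plate between neutral and stimulator controls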;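 note: PAF is a Pseudomonas aeruginosa culture filtrate used as stimulus; plate controls were PAF-stimulated DMSO wells for no effect and unstimulated DMSO wells for full effect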
HIF-2a inh: blocks HIF-2a reporter activity; 786-0 RCC cells HIF-2a reporter, luciferase luminescence, overnight; hit rate 0.72% among 360,000; inhibition, % at 18.8 µM;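 active = inhibition of the luminescence signal of 40% or more relative to plate controls, in a single-dose primary screen at 18.75 µM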
KKLEB tox: CF airway cell cytotoxicity counter-screen. KKLEB CF airway cells viability, ATPlite luminescence, overnight; active compounds read low; cells stimulated with P. aeruginosa culture filtrate. AID 602141. hit rate 0.36% among 360,000. activity change (cytotoxicity), % at 5 µM;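 active = corrected activity change at or below -50% at 5 µM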
TROY NFkB inh: blocks TROY-dependent signaling in reporter cells | Q293 LMP1-TROYcd NF-kB luciferase reporter, 4 h | hit rate 0.98% among 360,000 | inhibition, % at 10 µM;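 active = compounds whose plate-normalised and pattern-corrected inhibition of the luciferase reporter signal at the single screening dose is 50% or more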
Peg3 prom inh: Peg3 promoter activity inhibition. HeLa PEG-Prom luciferase reporter, luminescence, overnight. inhibition, % at 20 µM. hit rate 1.7% among 360,000. AID 588405;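 active = inhibition of at least 50% at 20 µM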
TWEAK-Fn14 inh: inhibitors of TWEAK-Fn14 interaction signaling; AID 1159606; TWEAK-stimulated Fn14 reporter cells, luciferase luminescence, 8 h; inhibition, % at 10 µM; hit rate 2% among 360,000; in the data active = inhibition above about 50%
An asterisk follows results filed as active.

For COc1ccc(C(C)=O)cc1CSc1nnc(C)s1 the results were CF NFkB block -8.3, HIF-2a inh -6.4, KKLEB tox 7.3, TROY NFkB inh 11.4, Peg3 prom inh -15.3 and TWEAK-Fn14 inh 5.7.
`CCN(CC)S(=O)(=O)c1cc(NC(=O)CCNC(=O)c2ccco2)ccc1C` gave CF NFkB block 2.4, HIF-2a inh 1.6, KKLEB tox 1.8, TROY NFkB inh -4.0, Peg3 prom inh 9.1 and TWEAK-Fn14 inh 6.8.
Screening CC(=O)N1CCN(c2ccc(NC(=O)c3ccc4c(c3)OCCO4)cc2Cl)CC1 returned CF NFkB block -3.5, HIF-2a inh -118.8, KKLEB tox 9.2, TROY NFkB inh 7.4, Peg3 prom inh -83.6 and TWEAK-Fn14 inh -13.6.
`COC[C@H](NS(=O)(=O)c1ccc(Br)cc1F)[C@@H](O)c1ccccc1` gave CF NFkB block -10.8, HIF-2a inh 9.6, KKLEB tox 9.1, TROY NFkB inh -3.0, Peg3 prom inh 13.6 and TWEAK-Fn14 inh -11.9.
Screening COCCn1c(C)c(C)c2c(NCCc3ccccc3)ncnc21 returned CF NFkB block 8.6, HIF-2a inh -1.7, KKLEB tox -10.8, TROY NFkB inh 80.2*, Peg3 prom inh 15.8 and TWEAK-Fn14 inh -59.1.
For CCCc1ccc(-c2ccc(F)c(N)c2)nc1 the results were CF NFkB block 3.5, HIF-2a inh -14.4, KKLEB tox -16.2, TROY NFkB inh 63.3*, Peg3 prom inh 23.9 and TWEAK-Fn14 inh 88.7*.
Screening Cc1cccc(/C(N)=N/OC(=O)C23CC4CC(CC(C4)C2)C3)c1 returned CF NFkB block 7.0, HIF-2a inh -93.7, KKLEB tox 4.9, TROY NFkB inh 60.2*, Peg3 prom inh -68.5 and TWEAK-Fn14 inh 35.3.
Screening COc1ccc(C(=O)Nn2c(SCc3ccc([N+](=O)[O-])cc3)nc3ccccc3c2=O)cc1 returned CF NFkB block -18.3, HIF-2a inh -51.8, KKLEB tox -8.5, TROY NFkB inh 76.1*, Peg3 prom inh -118.7 and TWEAK-Fn14 inh 72.6*.
For CCCCn1nnnc1C(c1ccccc1)N1CCN(c2ncc(C(F)(F)F)cc2Cl)CC1 (stereo not given) the results were HIF-2a inh 0.0, TROY NFkB inh 4.8 and TWEAK-Fn14 inh -7.4.
Screening CC1=NNC(=O)/C1=C\c1cn(-c2ccccc2)nc1-c1ccccc1 returned CF NFkB block 93.5*, HIF-2a inh 95.4*, KKLEB tox -42.5, TROY NFkB inh 89.7*, Peg3 prom inh 104.4* and TWEAK-Fn14 inh 106.4*.
COc1ccc(C(=O)NC(=O)COC(=O)C2CC2C)cc1 (stereo not given) was read as CF NFkB block -15.5, HIF-2a inh 1.0, KKLEB tox 11.2, TROY NFkB inh -42.9, Peg3 prom inh -17.8 and TWEAK-Fn14 inh -1.9.
For COCCCNCC(O)COc1ccccc1F (stereo not given) the results were CF NFkB block 3.6, HIF-2a inh 15.6, KKLEB tox 3.7, TROY NFkB inh -5.4, Peg3 prom inh -0.1 and TWEAK-Fn14 inh 97.8*.
`Cc1ccc(CN(CC(=O)NC2CCCC2)C(=O)c2csnn2)cc1` gave CF NFkB block -6.8, HIF-2a inh 5.2, KKLEB tox 3.3, TROY NFkB inh 7.1, Peg3 prom inh 1.8 and TWEAK-Fn14 inh 23.5.
`CCOc1ccc(-n2c(=S)sc3c(=O)[nH]c(SCC(=O)NC4CCCCC4)nc32)cc1` gave CF NFkB block -4.2, HIF-2a inh 1.6, KKLEB tox 10.6, TROY NFkB inh -19.8, Peg3 prom inh 1.2 and TWEAK-Fn14 inh -31.9.
CCOc1cccc(C(=O)Nc2nc(-c3ccc(S(=O)(=O)N4CCOCC4)cc3)cs2)c1 was read as CF NFkB block 14.4, HIF-2a inh 22.4, KKLEB tox -10.6, TROY NFkB inh 50.3*, Peg3 prom inh 28.6 and TWEAK-Fn14 inh 35.5.
For Cc1nnc(NC(=O)c2ccc(S(=O)(=O)N3CCc4ccccc4C3)cc2)o1 the results were CF NFkB block 9.2, HIF-2a inh 13.8, KKLEB tox -12.5, TROY NFkB inh 3.6, Peg3 prom inh 7.0 and TWEAK-Fn14 inh 17.9.
`N#CC1=C(N)Oc2n[nH]c(-c3cccs3)c2C1C1C=CCCC1` (stereo not given) gave CF NFkB block 18.5, HIF-2a inh 27.2, KKLEB tox -1.9, TROY NFkB inh 12.9, Peg3 prom inh 31.1 and TWEAK-Fn14 inh 9.2.
For CCOc1ccccc1-c1nc(CN2CCN(C(=O)c3ccco3)CC2)c(C)o1 the results were CF NFkB block 5.8, HIF-2a inh 11.5, KKLEB tox 7.6, TROY NFkB inh 2.4, Peg3 prom inh -4.2 and TWEAK-Fn14 inh -6.6.
For Cc1nc(N2CCOCC2)c2cc(-c3ccccc3)sc2n1 the results were CF NFkB block 3.7, HIF-2a inh -72.2, KKLEB tox -0.7, TROY NFkB inh -38.2, Peg3 prom inh -20.5 and TWEAK-Fn14 inh -14.0.
COC(=O)c1ccccc1-c1ccc(/C=N/NC(=O)c2cc3ccccc3o2)o1 was read as CF NFkB block -11.0, HIF-2a inh 4.3, KKLEB tox 14.6, TROY NFkB inh 7.3, Peg3 prom inh 25.1 and TWEAK-Fn14 inh 19.6.
Screening C#CCOCCOCCOCCNc1nc(N2CCN(C(=O)CCCCCCCCCCNC(=O)[C@H](CCCCN)n3cc(C)nn3)CC2)nc(N2CCN(C(=O)CCCCCCCCCCNC(=O)[C@@H]([C@H](C)CC)n3cc(CCCCCN)nn3)CC2)n1 returned CF NFkB block 4.2, HIF-2a inh 4.1, KKLEB tox 11.2, TROY NFkB inh 31.2, Peg3 prom inh 94.0* and TWEAK-Fn14 inh -71.2.
`C=CCn1c(SCC(=O)c2[nH]c(C)c(C(=O)OCC)c2C)nc2scc(-c3ccccc3)c2c1=O` gave CF NFkB block 16.2, HIF-2a inh 13.3, KKLEB tox -8.7, TROY NFkB inh 10.8, Peg3 prom inh -2.8 and TWEAK-Fn14 inh -36.0.
`CCCCN(CCCC)C(=S)N/N=C/c1c(C)[nH]n(-c2ccccc2)c1=O` gave CF NFkB block -15.4, HIF-2a inh 1.1, KKLEB tox -6.9, TROY NFkB inh -7.9, Peg3 prom inh 72.2* and TWEAK-Fn14 inh -1.7.
For COc1c(Cl)cnn(-c2ccc(C)cc2)c1=O the results were CF NFkB block -15.0, HIF-2a inh -25.9, KKLEB tox 2.3, TROY NFkB inh -9.0, Peg3 prom inh -18.8 and TWEAK-Fn14 inh 7.7.
`CCCC(O)(c1ccc(Br)cc1)C(CN1CCOCC1)c1ccc(Cl)cc1` (stereo not given) gave CF NFkB block 17.9, HIF-2a inh 7.1, KKLEB tox -10.8, TROY NFkB inh 32.9, Peg3 prom inh 57.7* and TWEAK-Fn14 inh -3.5.
`Cc1ccccc1C(=O)NNC(=O)c1cc(N)cc([N+](=O)[O-])c1` gave CF NFkB block -0.2, HIF-2a inh 14.4, KKLEB tox 4.2, TROY NFkB inh 57.3*, Peg3 prom inh 6.6 and TWEAK-Fn14 inh -15.3.
Screening COc1ccccc1Nc1c2ccccc2nc2ccccc12 returned CF NFkB block -39.8, HIF-2a inh 17.4, KKLEB tox -25.9, TROY NFkB inh 18.6, Peg3 prom inh 87.8* and TWEAK-Fn14 inh -61.2.
`CSc1ncc(Cl)c(C(=O)Nc2ccc(S(=O)(=O)Nc3nccc(C)n3)cc2)n1` gave CF NFkB block -7.3, HIF-2a inh 21.1, KKLEB tox 5.1, TROY NFkB inh -8.3, Peg3 prom inh 14.0 and TWEAK-Fn14 inh 6.1.

Assay outcomes: PubChem, Sanford-Burnham Center for Chemical Genomics
